# Experimental data taken from PubChem BioAssay AID1851 (National Center for Advancing Translational Sciences (NCATS), 2009).
# Values joined by “and” are separate entries in the source; they are usually repeats but may differ in a detail not shown here. Equal entries are not always repeated. The whole screen tested about 16,000 compounds, of which about 2,600 (16%) were called active. Another 20% or so got no clear call; they are omitted. Calls follow the shape of the dose curve; as a rule, active = well fitted curve in the direction sought with a large enough effect; inconclusive = small, poorly fitted or top-dose-only effect, or effect the other way; inactive = no such curve, though single readings can be large or run the other way. A selection follows. The source holds several records for some structures; these can differ, active in one and inactive in another.
# Target: Cytochrome P450 2D6 (Homo sapiens) (UniProt P10635)
# Sequence (P10635 whole entry, looked up): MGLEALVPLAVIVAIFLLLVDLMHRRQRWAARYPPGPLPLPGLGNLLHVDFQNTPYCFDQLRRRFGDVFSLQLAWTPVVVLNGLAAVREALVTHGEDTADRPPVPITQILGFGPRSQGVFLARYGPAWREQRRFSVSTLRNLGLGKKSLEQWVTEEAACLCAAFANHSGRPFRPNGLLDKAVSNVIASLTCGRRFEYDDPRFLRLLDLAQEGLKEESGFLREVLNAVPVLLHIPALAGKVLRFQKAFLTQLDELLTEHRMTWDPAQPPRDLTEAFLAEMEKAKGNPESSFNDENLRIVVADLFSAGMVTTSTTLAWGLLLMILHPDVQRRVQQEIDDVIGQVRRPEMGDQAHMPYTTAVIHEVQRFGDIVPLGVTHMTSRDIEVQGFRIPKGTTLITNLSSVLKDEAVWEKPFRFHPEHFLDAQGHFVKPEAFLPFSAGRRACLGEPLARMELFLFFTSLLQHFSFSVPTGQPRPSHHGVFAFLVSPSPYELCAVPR
# Assay: Cytochrome panel assay with activity outcomes
# Conditions: recombinant CYP, pro-luciferin dealkylation, luminescence, p450-cyp2d6; series mostly up to 57.1 µM; activity, negative = inhibition: at the top concentration
# % is scaled to controls: 0 for no effect and ±100 for the full control effect.
Compound,"activity, negative = inhibition",AC50
Cc1ccc(C(=O)Nc2cc(Cl)ccc2OC(=O)c2ccc(C)cc2)cc1,-21.9% (inactive),
O=c1nc(N2CCOCC2)ccn1-c1nc(-c2ccccc2)oc1-c1ccccc1,-8.85% (inactive),
CC(=O)OC[C@@H]1O[C@@H](O/N=C2/C[C@@H](O)[C@@H](O)[C@@H]3[C@@H]4C(=O)N(C(C)(C)C)C(=O)[C@H]4CC[C@H]23)[C@H](OC(C)=O)[C@H](OC(C)=O)[C@@H]1OC(C)=O,3.1% [at 11.4 µM] (inactive),
CC(=O)Nc1ccc(NC2=Nc3ccccc3N3C2=Nc2c(c(C)nn2-c2ccccc2)C3c2ccccc2)cc1 (configuration not stated),-0.731% (inactive),
Cc1ccc(-n2c3c(c(=O)[nH]c2=O)C(C(F)(F)F)(C(F)(F)F)NC(=O)N3)cc1,-1.45% (inactive),
COc1cc([C@@H](O)CO)ccc1OS(=O)(=O)O,4.91% (inactive),
NC(N)=[N+]1CCc2ccccc2C1,-16.2% (inactive),
COc1cccc(-c2cc(C(F)(F)F)nc(N3CCOCC3)n2)c1,,inactive
O=C(NNC(=S)Nc1ccccc1)c1ccco1,0.149% (inactive),
NC(=O)CSc1nc2sc(-c3ccccc3)cc2c(=O)n1N,-10.4% (inactive),
Cc1ccc(C(N)=Nc2ccccc2)cc1,,3.16 µM (active)
CCCCC(=O)Nc1ccc(C(=O)NNC(=O)CCc2ccccc2)cc1,8.04% (inactive),
COc1ccccc1C(OC(=O)c1cccs1)C(=O)NCC1CCCO1 (configuration not stated),-3.85% (inactive),
Clc1ccccc1C(Nc1cnccn1)Nc1cnccn1,10.1% [at 11.4 µM] (inactive),
Cc1cc2nnc(SCC(=O)N3CCN(c4ccccc4)CC3)n2c(N)n1,3.62% (inactive),
CC(=O)OC[C@@H]1O[C@@H](O/N=C2/C[C@@H](O)[C@@H](O)[C@@H]3[C@@H]4C(=O)N(Cc5ccccc5)C(=O)[C@H]4CC[C@@H]23)[C@H](OC(C)=O)[C@H](OC(C)=O)[C@@H]1OC(C)=O,,3.98 µM (active)
COc1ccccc1CNC(=O)C1CC(=O)N(C2CCCC2)C1 (configuration not stated),0.967% (inactive),
O=c1[nH][nH]cc1C=Nc1ccccc1O,-5.68% (inactive),
CN1C(C(=O)Nc2ccccn2)=C(O)c2ccccc2S1(=O)=O,,inactive and 25.1 µM (active)
O=[N+]([O-])c1ccc(C=Nc2ccc(Cl)cc2Cl)s1,-27.5% (inactive),
c1ccc(CCNc2ccccn2)nc1,-8.12% [at 11.4 µM] (inactive),
COc1ccc(C2/C(=C(/O)c3ccccc3)C(=O)C(=O)N2c2ccccn2)c(OC)c1 (configuration not stated),1.83% (inactive),

Compound,"activity, negative = inhibition",AC50
COc1ccc(N2C(N)=NC(N)=NC2(C)C)cc1,,14.1 µM (active)
COc1ccccc1CN1CCCC2(CCN(C(=O)c3cnccn3)CC2)C1,,3.98 µM (active)
Cc1ccc(NC(=O)c2cc(N3C(=O)C4CC=CCC4C3=O)ccc2N2CCOCC2)cc1Cl (configuration not stated),-12.8% (inactive),
O=c1[nH]c(=O)c2nc3ccccc3nc2[nH]1,9.16% (inactive),
Cc1noc(C)c1C(=O)N1CCC[C@@]2(CCN(Cc3cc(C(F)(F)F)cc(C(F)(F)F)c3)C2)C1,18.8% (inactive),
COC(=O)[C@H]1C[C@@H]1[C@H](NC(=O)c1cccnc1)c1ccccc1,-3.67% (inactive),
O=C1C(Cl)=C(Nc2ccc(S(=O)(=O)Nc3ccccn3)cc2)C(=O)c2ccccc21,,3.16 µM (active)
CCOc1cc(/C=C2/C(=N)N3C=CSC3=NC2=O)ccc1OCCCOc1ccccc1C,1.57% (inactive),
CN(Cc1ccco1)c1nc(-c2ccc3c(c2)OCO3)nc2ccccc12,,10 µM (active)
Clc1ccc2c(NCCNC3CCCCC3)ccnc2c1,,3.16 µM (active)
CCCC(=O)Nc1nc2nc(-c3ccccc3)cc(-c3ccccc3)n2n1,9.65% (inactive),
C#CCCCO/N=C1/C[C@@H](O)[C@@H](O)[C@@H]2[C@@H]3C(=O)N(C4CCCCC4)C(=O)[C@H]3CC[C@H]12,18.1% [at 11.4 µM] (inactive),
OCCSCc1cc(Cl)cc(Cl)c1O,-5.19% [at 11.4 µM] (inactive),
Cc1cccc(-c2c3c(=O)n(C)c(=O)n(C)c3cn2C2CCCCC2)c1,-15.1% (inactive),
C[C@@H](C(=O)O)c1ccc(C(=O)c2cccs2)cc1,-5.01% [at 25.6 µM] (inactive),
O=C(Nc1cccc(F)c1)N1CC[C@@]2(CCCNC2)C1,0.0719% (inactive),
CC(=O)NNC(=O)N1Cc2ccccc2Oc2ccc(Cl)cc21,,6.31 µM (active)
C1CCN(CC[C@@H]2CCCCN2)CC1,-9.75% [at 11.4 µM] (inactive),
CN(C)CCNc1ccccn1,-15.2% [at 11.4 µM] (inactive),
O[C@H](CN1CCN(c2cccc(Cl)c2)CC1)C(c1ccccc1)c1ccccc1,,12.6 µM (active) and inactive
Cc1[nH]n(-c2ccccc2)c(=O)c1CCOC(=O)c1ccc(C(F)(F)F)cc1,-16% (inactive),
O=c1cc(CSc2ccccc2)[nH]c(=S)[nH]1,-1.57% (inactive),

Compound,"activity, negative = inhibition",AC50
Cc1cccc(C)c1-n1c(SCC(=O)NCc2ccco2)nc2ccccc2c1=O,,28.2 µM (active)
Cc1ccc(Sc2nc(-c3ccccc3)ccc2C#N)cc1,14.4% (inactive),
CC(=O)Nc1ccc(Nc2ncnc3c2cnn3-c2ccccc2)cc1,-16.2% (inactive),
Cc1cc2ccccn2c1C(=O)c1nc(N2CCOCC2)ncc1Cl,-6.91% (inactive),
O=C(N/N=C/c1ccc(O)cc1)c1csc2ccccc12,1.92% (inactive),
O=C(O)c1ccccc1/C=N\N=C1c2ccccc2-c2ccccc21,16.6% [at 11.4 µM] (inactive),
C/C(=N\Nc1nnc(C)c(=O)[nH]1)C(=O)O,-0.0511% (inactive),
COc1ccccc1CNc1cc(-c2cccc(C#N)c2)ncn1,-3.17% (inactive),
CC(C)=NO[C@@H](C)c1cc(-c2c(C)cc(C)cc2C)no1,-6.21% [at 11.4 µM] (inactive),
Cc1ccc(NC(=S)NCCN2CCOCC2)cc1C,-2.36% (inactive),
O=C(CSc1c[nH]c2ccccc12)N1CCOCC1,-28.8% (inactive),
O=C(c1cnccn1)N1CCC[C@@]2(CCN(Cc3cc(C(F)(F)F)cc(C(F)(F)F)c3)C2)C1,,3.16 µM (active)
COc1ccc(-n2ccnc2SCC(=O)Nc2ccc(OC)cc2OC)cc1,-14.2% (inactive),
CCNC(=O)C1CC(=O)OC12CCCCC2 (configuration not stated),20.8% (inactive),
CCCCC1(C)OC(=O)C(=Cc2ccc(N(C)C)cc2)C(=O)O1 (configuration not stated),0.664% (inactive),
NC(=S)Nc1cc2ccccc2c2ccccc12,,28.2 µM (active)
Cc1ccc2ncc([N+](=O)[O-])n2c1,0.899% (inactive),
CC1CCN(S(=O)(=O)c2ccc3c(c2)C(=NO)c2cc(S(=O)(=O)N4CCC(C)CC4)ccc2-3)CC1,0.589% (inactive),
COc1ccc(C(=O)Nc2ccc(F)cc2F)cc1OC,-27.1% (inactive),
Cc1cc(C)n(-c2nc(NC(C)C)nc(NC(C)C)n2)n1,1.57% (inactive),
COCCn1c(=O)c(-c2ccccc2)nc2cnc(Oc3ccccc3)nc21,-1.57% (inactive),
Cc1onc(C(=O)/C=C/N(C)C)c1C(=O)Nc1nccs1,-1.61% (inactive),

Compound,"activity, negative = inhibition",AC50
CCOc1c(OC(C)=O)ccc(/C=C/c2ccc3cccc(OC(C)=O)c3n2)c1[N+](=O)[O-],,10 µM (active)
O=c1c(-c2ccccc2)nc2cnc(N3CCNCC3)nc2n1-c1ccccc1,-14.5% (inactive),
CC1(C)OC(C(N)=O)C(C(N)=O)O1 (configuration not stated),1% (inactive),
Cc1ccc(S(=O)(=O)N2CCN(Cc3ccccc3C(F)(F)F)CC2)cc1,,10 µM (active)
CCC(C)n1c(NC(=O)c2ccccc2)c(C#N)c2nc3ccccc3nc21 (configuration not stated),-25% (inactive),
CC(=O)N1CCC2(CCN(Cc3ccncc3)CC2)CC1,-7.43% (inactive),
CCOc1ccc(N2C(=O)/C(=C/c3cc(OC)c(OC)c(OC)c3)N(CC(=O)OC)C2=S)cc1,-3.36% (inactive),
CCN(CC(=O)Nc1ccc(N2CCOCC2)cc1)Cc1nc2ccccc2c(=O)[nH]1,17.5% (inactive),
O=C(NC(=S)Nc1cccc(Cl)c1N1CCCCC1)c1ccco1,-24.3% (inactive),
CCc1nnc(NC(=O)c2cc(-c3ccccc3)nn2-c2ccccc2)s1,-15.9% (inactive),
O=S(=O)(N/N=C\c1ccc2c(c1)OCO2)c1ccc(Cl)cc1,,7.94 µM (active)
COc1ccc(N=C2S/C(=C\c3ccc(C)s3)C(=O)N2CC(C)C)cc1,1.59% (inactive),
Cc1ccc(S(=O)(=O)N2CCN(S(C)(=O)=O)C2)cc1,0.939% (inactive),
c1cncc(-c2cncnc2NC2CCNCC2)c1,-6.86% (inactive),
O=C(Nc1ccccc1)N[C@H]1C[C@H](C(=O)O)Nc2cc(Cl)cc(Cl)c21,,12.6 µM (active)
CCCCN(C)CCCNC(=O)CCn1nc(-c2ccccc2)ccc1=O,-27% (inactive),
C[C@@H]1C[C@H]2[C@H]3C[C@@H](F)C4=CC(=O)C=C[C@]4(C)[C@@]3(Cl)[C@@H](O)C[C@@]2(C)[C@@H]1C(=O)COC(=O)C(C)(C)C,-3.56% [at 25.6 µM] (inactive),
O=C1/C(=C/c2ccccc2)[C@@H](NC2CCCCC2)c2ccccc21,,1 µM (active)
O=C1CCCC2=C1C(c1ccc(Cl)cc1)C1C(=O)c3ccccc3C1=N2 (configuration not stated),,25.1 µM (active)
Cc1oc2c(C)c(O)ccc2c(=O)c1-c1ccc2ccccc2n1,-5.6% (inactive),
O=c1c(-c2ccc(Cl)cc2)nc2cnc(N3CCOCC3)nc2n1C1CC1,-4.21% (inactive),
COc1ccc(Cc2nnc(NC(=O)Cn3cnc4c3c(=O)n(C)c(=O)n4C)s2)cc1OC,0.583% (inactive),

Compound,"activity, negative = inhibition",AC50
Nc1nccc(Nc2ccc(S(N)(=O)=O)cc2)n1,-5.16% [at 11.4 µM] (inactive),
CC(c1ccccc1C(O)c1ccccc1)N(C)C (configuration not stated),-28.5% (inactive),
CC(C)(C)c1ccc(O)c(CN(Cc2cc(C(C)(C)C)ccc2O)C2CCCCC2)c1,,0.501 µM (active)
CC(=O)c1c(C(C)=O)c(C)n(NC(=O)c2ccncc2)c1C,5.58% (inactive),
O=C(N/N=C/c1ccc([N+](=O)[O-])o1)c1cc(-c2ccncc2)nc2ccccc12,,14.1 µM (active)
O=C(O)CCNc1ncnc2nc[nH]c12,9.14% [at 11.4 µM] (inactive),
Cc1nn2c([nH]c(=O)c3ccccc32)c1C=O,-2.19% (inactive),
CSc1nsc(/C=C/Nc2ccc(Cl)cc2)c1C#N,-20.6% (inactive),
CC(C)n1c(O)c(/C=C2\C=Nc3ccccc32)sc1=Nc1ccccc1,-18% (inactive),
COCCNc1ncnc2ccc(-c3ccccc3CN(C)C)cc12,,15.8 µM (active)
COc1ccc(/C=N/NC(=O)CCCC(=O)NC2CCCCC2)cc1,16.3% (inactive),
COc1ccc(-c2coc3cc4oc(=O)cc(C)c4cc23)cc1F,-4.68% (inactive),
Cc1cc(=O)[nH]c(SCC(=O)Nc2nc3c(s2)CCCC3)n1,-1.04% (inactive),
O=c1c(-c2ccccc2)nc2cnc(N3CCNCC3)nc2n1Cc1ccc(F)cc1,-15.7% (inactive),
CC(C)COc1ccc(C(=O)Nc2scc(-c3ccc(Cl)cc3Cl)c2C(N)=O)cc1,-3.75% (inactive),
Cc1ccc(OCC(=O)NNC(=O)c2cc3ccccc3o2)cc1,3.8% (inactive),
CC(C)CN(CC#N)CC(C)C,1.21% [at 11.4 µM] (inactive),
COC(=O)[C@@]1(Cc2ccccc2)[C@H]2c3cc(C(=O)N4CCCC4)n(Cc4nc5ccccc5[nH]4)c3C[C@H]2CN1C(=O)c1ccccc1,,7.94 µM (active)
CCOC(=O)c1c(C)oc2c1cc(O)c1ccccc12,-3.41% (inactive),
